ATXN viability: viability counter-screen for ATXN expression inhibitors | S2 cells (HEK-293 line with an ATXN2-luciferase reporter) viability, CellTiter-Fluor protease fluorescence, 24 h | Potency, µM (doses to about 56.7 µM), actives largely listed as cytotoxic | hit rate 0.49% among 400,000 | AID 651635; further: nearly all actives have a fitted effect of over 40% in size
ATXN2 expr inh: ATXN2 expression inhibition; HEK-293 ATXN2-luciferase reporter, luminescence, 24 h; Potency, µM (titrated, usually from 57 µM), inactives show at the highest dose activity change, negative = inhibition, actives largely listed as inhibitors; hit rate 0.72% among 360,000; AID 1745845; further: on the % scale 0 is the no-effect control and ±100 the full control effect; nearly all actives have a fitted effect of over 55% in size
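qHTS (up to 57 uM final) was run with 24 h compound exposure of reporter cells at 37 °C. Each well was multiplexed: SteadyGlo luminescence measured ATXN2-luciferase expression after a fluorogenic Gly-Phe-AFC viability readout (25 uM final).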
Nrf2 ARE act: activators of Nrf2 (ARE) signaling | Potency, µM (top dose mostly 46.1 µM), for inactives: at the top dose activation, most hits filed as activators | AREc32 ARE-luciferase reporter (MCF7-derived line), luminescence, 24 h | AID 624171 | hit rate 0.31% among 410,000; further: % of control where 0% means no effect; nearly all actives have a fitted effect of over 65% in size
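Steps: seed AREc32_Fluc cells (1000/well, 5% FBS OPTI-MEM); incubate overnight at 37 deg C; add 23 nL compound; incubate 24 hr; add Steady-Glo; hold 30 min RT; read luminescence.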
Nrf2 block: Nrf2 pathway inhibition; AID 504444; A549 ARE-Fluc reporter, luciferase luminescence, 18-24 h; Potency, µM (highest dose often 46 µM), without a hit: at the top dose activity change, negative = inhibition, hits mostly inhibitors; hit rate 2.1% among 360,000; further: on the % scale 0 is the no-effect control and ±100 the full control effect; nearly all actives have a fitted effect of over 60% in size
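Reporter: ARE-Fluc in A549. Exposure: 18-24 h, 37 °C, 5% CO2, 5% FBS OPTI-MEM. Readouts: fluorescent cytotoxicity (CellTiter-Fluor), then luminescent Nrf2 signal after BugLite.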
A549 viability: counter-screen for Nrf2 inhibitors: cytotoxicity in A549 cells; Potency, µM (highest dose often 46 µM), for inactives: top-dose activity change, negative = cytotoxicity, hits mostly inhibitors; A549 ARE-Fluc cells, CellTiter-Fluor viability, 18-24 h; hit rate 0.16% among 390,000; further: on the % scale 0 is the no-effect control and ±100 the full control effect
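A549 ARE_Fluc cells in 5% FBS OPTI-MEM were exposed to compounds in concentration-response for 18-24 h at 37 deg C. Viability was read by CellTiter-Fluor fluorescence (Ex 405/Em 525) after 30 min, before the luciferase read.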
Active calls of the source: *; i = inactive; ? = inconclusive; / = not tested or not shown. An excerpt weighted towards active compounds, which were near 2.9% of everything screened. The call rests on the fitted dose curve; in most records, active means well fitted curve in the direction sought with a large enough effect; inconclusive means small, poorly fitted or top-dose-only effect, or another doubt; inactive means no such curve, though single readings can be large; an effect the other way counts as inactive or inconclusive. Potency means the concentration at half of the fitted maximal effect.

SMILES	ATXN viability	ATXN2 expr inh	Nrf2 ARE act	Nrf2 block	A549 viability
Cc1nc2c(o1)C(=O)c1ccccc1C2=Nc1ccccc1	/	28µM*	-3%	?	?
COc1ccc(C(=O)Nc2ccc(N3CCCCCC3)cc2)cc1S(=O)(=O)N1CCOCC1	i	-38%	-1%	13µM*	-17%
COc1cc(OC)c(NC(=O)CCS(=O)(=O)c2ccc3c(c2)oc(=O)n3C)cc1Cl	i	5%	3%	?	-6%
CCN(CC)CCCNC(=O)c1cc2c(-c3cccc(OC)c3)nn(C)c2s1	i	/	12%	-6%	-18%
CC(C)=CCC/C(C)=C/Cc1c(O)ccc(C(=O)/C=C/c2ccc(O)cc2)c1O	32µM*	?	-1%	-16%	-15%
COc1cc(OC)c(NC(=O)c2c3c(nc4ccccc24)C(=O)N(C2CCCCC2)C3)cc1Cl	/	/	-1%	13µM*	-8%
Cc1ccccc1CNC(=O)C1CCCN(c2nnc(C)c3c(C)n(-c4ccccc4)nc23)C1 (configuration not stated)	32µM*	20µM*	0%	?	?
COc1ccc(NC(=S)NC(=O)c2ccccc2)cn1	i	40%	3%	?	0%
O=C(NCc1nnc2n1CCN(Cc1ccc(C(F)(F)F)cc1)CC2)c1cccc(F)c1	i	/	/	/	/
CCOc1ccc(CNC(=O)Cn2c(=O)c3cccn3c3ccccc32)cc1	i	-8%	0%	16µM*	-14%
Fc1ccc(Nc2nc(NCc3ccco3)c3ccccc3n2)cc1	11µM*	/	-1%	18µM*	-11%
Cc1cccc(N(CC(=O)Nc2ccccc2C(F)(F)F)S(=O)(=O)c2ccccc2)c1C	i	0%	3%	?	8%
CCCc1cc(=O)n2[nH]c(C)c(-c3ccccc3)c2n1	i	-32%	-1%	-39%	-5%
C/C(=N\Nc1ccc([N+](=O)[O-])cc1)c1ccc(O)cc1	?	5%	6%	?	?
CCN1CCN(Cc2c(O)ccc3c(=O)c(Oc4ccccc4C(C)C)c(C(F)(F)F)oc23)CC1	i	3%	-2%	11%	-1%
O=C(/C=C/c1ccccc1Cl)c1ccc(O)cc1	i	13%	?	1%	10%
COc1cc(C2Nc3ccccc3-c3cc(C)nn32)ccc1O (configuration not stated)	i	-5%	5%	28%	8%
Fc1ccccc1-c1ccc(-c2nc3ccc(Cl)cn3c2Nc2ccc(Cl)cc2)o1	/	/	/	?	-6%
Cc1cc(O)c2ccccc2c1O	?	8.9µM*	/	/	/
COc1ccc2sc(N(CCN(C)C)C(=O)/C=C/c3cccs3)nc2c1	?	/	10µM*	-8%	-1%
CC(C)C[C@H]1CNC(=S)N1C[C@H]1CCCN1C[C@H](Cc1ccccc1)N1C[C@H](Cc2ccc(O)cc2)N(CC2CCCCCC2)C1=S	16µM*	?	0%	/	/
CC1=C/C(=N\OS(=O)(=O)c2ccccc2)C(C)=CC1=O	20µM*	22µM*	-3%	-3%	3%
O=C(CSc1n[nH]c(-c2ccccn2)n1)Nc1cccc(Cl)c1	i	10µM*	0%	?	-9%
COc1ccc(C(=O)N(Cc2cc3cccc(C)c3nc2N(C)C)CC2CCCO2)cc1 (configuration not stated)	i	/	/	/	/
CC(O)(COc1ccccc1)c1ccc2c(c1)CN(C/C=C/c1ccco1)CCO2 (configuration not stated)	i	/	/	/	/
CCCCn1c(=O)[nH]c(=O)c2c1nc(-c1ccc(-c3ccc(F)cc3)o1)n2C	i	24%	3%	3%	-3%
C/C(=N\NC(=O)c1ccc(F)cc1)c1ccccn1	?	/	1%	?	?
CCN1CCN(C(=O)c2cc3ccc(OC)cc3[nH]2)CC1	i	39%	0%	?	-5%
COc1cccc(CNc2ncnc3sc(C(=O)N4CC5CCC4C5)c(C)c23)c1OC (configuration not stated)	i	/	/	/	/
CC(C)Oc1cc(F)ccc1-c1cc(C(=O)Nc2cccc(C(F)(F)F)c2)[nH]n1	28µM*	?	0%	/	/

Compound activity: PubChem BioAssay, National Center for Advancing Translational Sciences (NCATS)
